# Results filed as inconclusive are left out. Active and inactive are the calls of the source. The call rests on the fitted dose curve; in most records, active means well fitted curve in the direction sought with a large enough effect; inconclusive means small, poorly fitted or top-dose-only effect, or another doubt; inactive means no such curve, though single readings can be large; an effect the other way counts as inactive or inconclusive.
# What was measured:
# [1] = qHTS of pediatric cancer cell lines to identify multiple opportunities for drug repurposing: Primary screen for MG 63 (6-TG R) cells (AID 1347105); further: nearly all actives have a fitted effect of over 50% in size
# Procedure, shortened: (§1)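 Luminescence from CellTiter-Glo served as readout of metabolically active cells after 48 h compound exposure. Titrations: MIPE 11-point, from 0.78 nM; NPC 8-point, from 0.59 nM (final). Concentration-response curves came straight from the primary screen.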
# [2] = qHTS of pediatric cancer cell lines to identify multiple opportunities for drug repurposing: Primary screen for control Hh wild type fibroblast cells (AID 1347106); further: nearly all actives have a fitted effect of over 55% in size
# Procedure, shortened: (§2)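 Cells (500-1,000/well) in growth media were settled 5 h at 37 degrees C, then given compounds for 48 h. Viability was read as CellTiter-Glo luminescence. Primary runs used MIPE at 11 points (0.78 nM-46 µM) and NPC at 8 points (0.59 nM-46 µM); follow-ups used 11 points.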
# [3] = qHTS of pediatric cancer cell lines to identify multiple opportunities for drug repurposing: Primary screen for Rh30 cells (AID 1347107); further: nearly all actives have a fitted effect of over 75% in size
# Procedure, shortened: as §2
# [4] = qHTS of pediatric cancer cell lines to identify multiple opportunities for drug repurposing: Primary screen for Rh41 cells (AID 1347108); further: nearly all actives have a fitted effect of over 70% in size
# Procedure, shortened: as §1
# [5] = qHTS of pediatric cancer cell lines to identify multiple opportunities for drug repurposing: Confirmatory screen for NB1643 cells (AID 1347109); further: nearly all actives have a fitted effect of over 45% in size
# Procedure, shortened: as §2
# [6] = qHTS of pediatric cancer cell lines to identify multiple opportunities for drug repurposing: Confirmatory screen for A673 cells (AID 1347110);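 further: cells exposed to compound for 48 h before the viability read; nearly all actives have a fitted effect of over 65% in size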
# Procedure, shortened: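 A673 cells seeded at 500-1,000 cells/well, rested 5 h, then dosed; primary MIPE 11-point (0.78 nM to 46 µM), NPC (0.59 nM to 46 µM); confirmatory 11-point. CellTiter-Glo luminescence after 48 h.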
# [7] = qHTS of pediatric cancer cell lines to identify multiple opportunities for drug repurposing: Confirmatory screen for BT-12 cells (AID 1347112); further: nearly all actives have a fitted effect of over 55% in size
# Procedure, shortened: as §2
# [8] = qHTS of pediatric cancer cell lines to identify multiple opportunities for drug repurposing: Confirmatory screen for LAN-5 cells (AID 1347113); further: nearly all actives have a fitted effect of over 65% in size
# Procedure, shortened: as §2
# [9] = qHTS of pediatric cancer cell lines to identify multiple opportunities for drug repurposing: Confirmatory screen for DAOY cells (AID 1347114); further: nearly all actives have a fitted effect of over 65% in size
# Procedure, shortened: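 Viability measured as metabolically active cells via CellTiter-Glo luminescence following 48 hours of compound exposure, 11-point dilutions in confirmatory testing. 500-1,000 cells/well plated 5 hours before dosing; controls were DMSO and 2.3 µM bortezomib.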
# [10] = qHTS of pediatric cancer cell lines to identify multiple opportunities for drug repurposing: Confirmatory screen for SK-N-MC cells (AID 1347111);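 further: cells exposed to compound for 48 h before the readout; nearly all actives have a fitted effect of over 70% in size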
# Procedure, shortened: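 Metabolically active cells were quantified by ATP-dependent luminescence (CellTiter-Glo, 15 min at room temperature) following 48 h treatment. Cells had been plated at 500-1,000 per well and settled for 5 h beforehand.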
# Potency means the concentration at half of the fitted maximal effect.
SMILES,Potency [1],Potency [2],Potency [3],Potency [4],Potency [5],Potency [6],Potency [7],Potency [8],Potency [9],Potency [10]
CC1(C)CCC(c2ccc(Cl)cc2)=C(CN2CCN(c3ccc(C(=O)NS(=O)(=O)c4ccc(N[C@H](CCN5CCOCC5)CSc5ccccc5)c(S(=O)(=O)C(F)(F)F)c4)cc3)CC2)C1,9.35 µM (active),inactive,9.35 µM (active),5.9 µM (active),inactive,8.27 µM (active),inactive,inactive,9.27 µM (active),–
C=CC(=O)Nc1cccc(Oc2nc(Nc3ccc(N4CCN(C)CC4)cc3)ncc2Cl)c1,7.43 µM (active),16.6 µM (active),18.7 µM (active),11.8 µM (active),8.27 µM (active),16.5 µM (active),16.5 µM (active),6.57 µM (active),18.5 µM (active),1.31 µM (active)
COc1cccc2c(NCc3ccccc3)nc(-n3c(N)nc4ccccc43)nc12,9.35 µM (active),inactive,14.8 µM (active),18.7 µM (active),7.37 µM (active),7.37 µM (active),13.1 µM (active),9.27 µM (active),2.33 µM (active),7.37 µM (active)
NC(=O)c1cccc2cn(-c3ccc([C@@H]4CCCNC4)cc3)nc12,inactive,inactive,inactive,inactive,–,5.22 µM (active),inactive,–,–,2.08 µM (active)
COC(=O)Nc1nc2ccc(C(=O)c3ccc(F)cc3)cc2[nH]1,0.59 µM (active),inactive,inactive,–,2.33 µM (active),1.31 µM (active),8.27 µM (active),–,1.17 µM (active),1.31 µM (active)
O=C1CCC[C@@H]2[C@H]3CCC[N+]4([O-])CCC[C@@H](CN12)[C@@H]34 (stereo partly drawn),inactive,inactive,inactive,inactive,–,–,–,–,–,–
O=C(CCCCCCNC(=O)c1cnc(N(c2ccccc2)c2ccccc2)nc1)NO,14.8 µM (active),inactive,14.8 µM (active),9.35 µM (active),–,–,–,–,–,–
COc1ccc(CC2SC(=O)NC2=O)cc1C(=O)NCc1ccc(C(F)(F)F)cc1 (stereo not drawn),inactive,inactive,inactive,inactive,–,–,–,–,–,–
CC(C)Nc1cc(C(F)(F)F)cc2nc(NC(=O)c3cccnc3)nn12,inactive,inactive,inactive,inactive,–,–,–,–,–,–
CN1CCN(c2cc(C(=O)Nc3ccc4c(c3)-c3c(c(C(N)=O)nn3-c3ccc(F)cc3)CC4)c(Cl)cn2)CC1,23.5 µM (active),20.9 µM (active),16.6 µM (active),20.9 µM (active),23.3 µM (active),14.7 µM (active),–,16.5 µM (active),23.3 µM (active),20.8 µM (active)
COc1cc2c(Oc3ccc(NC(=O)C4(C(=O)Nc5ccc(F)cc5)CC4)cc3F)ccnc2cc1OCCCN1CCOCC1,4.69 µM (active),26.4 µM (active),5.9 µM (active),4.69 µM (active),5.22 µM (active),2.33 µM (active),13.1 µM (active),5.22 µM (active),11.7 µM (active),3.69 µM (active)
CNC(=O)c1ccc(N2C(=S)N(c3cnc(C#N)c(C(F)(F)F)c3)C(=O)C23CCC3)cc1F,2.35 µM (active),3.72 µM (active),1.66 µM (active),1.48 µM (active),inactive,inactive,inactive,inactive,inactive,inactive
C[C@@H](Oc1cc(-c2cnn(C3CCNCC3)c2)cnc1N)c1c(Cl)ccc(F)c1Cl,18.7 µM (active),inactive,18.7 µM (active),18.7 µM (active),5.85 µM (active),3.29 µM (active),–,5.85 µM (active),–,5.85 µM (active)
CC(C)(C)c1cc(NC(=O)Nc2ccc(-c3cn4c(n3)sc3cc(OCCN5CCOCC5)ccc34)cc2)no1,23.5 µM (active),inactive,inactive,inactive,16.5 µM (active),0.585 µM (active),26.1 µM (active),23.3 µM (active),20.8 µM (active),10.4 µM (active)
Cc1c(CN2CCN(S(C)(=O)=O)CC2)sc2c(N3CCOCC3)nc(-c3cnc(N)nc3)nc12,0.0372 µM (active),0.209 µM (active),–,0.148 µM (active),1.31 µM (active),1.85 µM (active),–,1.31 µM (active),–,0.827 µM (active)
O=C(O)c1ccc2cc(-c3ccc(O)c(C45CC6CC(CC(C6)C4)C5)c3)ccc2c1,0.296 µM (active),inactive,–,5.9 µM (active),2.93 µM (active),2.93 µM (active),inactive,1.47 µM (active),3.69 µM (active),1.17 µM (active)

# From PubChem BioAssay (NCATS)
